The source made the active and inactive calls. How the source made its calls: active means hit-call score of the fitted dose curve at least 0.9, where 1 is the maximum; inactive means score below 0.9.
Key:
[1] = ATG_CRE_CIS: Attagene CIS-FACTORIAL HepG2 Assay for human cAMP Responsive Element (CRE) binding protein 3 (AID 2282926); conditions: HepG2 CRE cis-reporter, Attagene multiplexed mRNA; actives raise or lower the signal
How it was run: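 Endogenous transcription factor activity read via CRE-regulated reporter transcripts in transfected HepG2 cells. After 24 h exposure, RNA was reverse-transcribed, amplified, fluorescently labelled and sized by capillary electrophoresis; gain or loss fitted against DMSO.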

[2] = molecular target: CCAAT/enhancer-binding protein beta (Homo sapiens) (UniProt P17676); assay: ATG_C_EBP_CIS: Attagene CIS-FACTORIAL HepG2 Assay for human CCAAT/Enhancer Binding Protein (C/EBP) beta (AID 2282927); conditions: HepG2 Attagene cis-factorial transcription factor reporter; actives raise or lower the signal
Sequence of CCAAT/enhancer-binding protein beta (Homo sapiens) (P17676 whole entry, looked up): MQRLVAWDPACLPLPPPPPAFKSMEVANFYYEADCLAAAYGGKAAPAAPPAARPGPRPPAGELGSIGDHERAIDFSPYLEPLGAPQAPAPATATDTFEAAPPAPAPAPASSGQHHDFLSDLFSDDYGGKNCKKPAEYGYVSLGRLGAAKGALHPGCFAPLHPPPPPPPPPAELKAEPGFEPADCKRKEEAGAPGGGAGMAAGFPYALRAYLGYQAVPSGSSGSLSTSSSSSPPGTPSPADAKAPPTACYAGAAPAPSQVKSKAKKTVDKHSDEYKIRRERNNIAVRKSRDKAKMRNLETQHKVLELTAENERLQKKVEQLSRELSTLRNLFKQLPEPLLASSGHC
How it was run: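 Transiently transfected HepG2 (MRTU library, endogenous TF-driven promoters); 24 h dosing; total RNA → oligo(dT) RT → PCR → 6-FAM primer extension → HpaI digest → CE; fit bidirectionally vs DMSO.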

[3] = ATG_CMV_CIS: Attagene CIS-FACTORIAL HepG2 Assay for human CMV (Internal Marker) (AID 2282928); conditions: HepG2 CMV promoter reporter, transcription factor profiling; actives raise or lower the signal;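 further: endpoint acts as a background internal control marker rather than a target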
How it was run: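 Readout: fluorescent reporter cDNA fragments separated by capillary electrophoresis after RT-PCR and HpaI cut. Cells: HepG2 carrying transfected cis-promoter reporter constructs, dosed 24 h. Endpoint serves as background internal-marker control, fit bidirectionally versus DMSO.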

[4] = ATG_DR4_LXR_CIS: Attagene CIS-FACTORIAL HepG2 Assay for human Liver X Receptor (LXR), DR4 submotif (AID 2282929); conditions: HepG2 Attagene DR4 cis-reporter, mRNA transcription; actives raise or lower the signal
How it was run: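 After transient transfection with multiplexed cis-promoter reporter units, HepG2 cells received test chemicals for 24 h. Reporter mRNA induction, detected by fluorescence after RT-PCR and capillary electrophoresis, was scored relative to DMSO.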

[5] = molecular target: Aryl hydrocarbon receptor (Homo sapiens) (UniProt P35869); assay: ATG_Ahr_CIS: Attagene CIS-FACTORIAL HepG2 Assay for human Aryl Hydrocarbon Receptor (Ahr) (AID 2282930); conditions: HepG2 AhR cis-factorial reporter transcription; actives raise or lower the signal
Sequence of Aryl hydrocarbon receptor (Homo sapiens) (P35869 whole entry, looked up): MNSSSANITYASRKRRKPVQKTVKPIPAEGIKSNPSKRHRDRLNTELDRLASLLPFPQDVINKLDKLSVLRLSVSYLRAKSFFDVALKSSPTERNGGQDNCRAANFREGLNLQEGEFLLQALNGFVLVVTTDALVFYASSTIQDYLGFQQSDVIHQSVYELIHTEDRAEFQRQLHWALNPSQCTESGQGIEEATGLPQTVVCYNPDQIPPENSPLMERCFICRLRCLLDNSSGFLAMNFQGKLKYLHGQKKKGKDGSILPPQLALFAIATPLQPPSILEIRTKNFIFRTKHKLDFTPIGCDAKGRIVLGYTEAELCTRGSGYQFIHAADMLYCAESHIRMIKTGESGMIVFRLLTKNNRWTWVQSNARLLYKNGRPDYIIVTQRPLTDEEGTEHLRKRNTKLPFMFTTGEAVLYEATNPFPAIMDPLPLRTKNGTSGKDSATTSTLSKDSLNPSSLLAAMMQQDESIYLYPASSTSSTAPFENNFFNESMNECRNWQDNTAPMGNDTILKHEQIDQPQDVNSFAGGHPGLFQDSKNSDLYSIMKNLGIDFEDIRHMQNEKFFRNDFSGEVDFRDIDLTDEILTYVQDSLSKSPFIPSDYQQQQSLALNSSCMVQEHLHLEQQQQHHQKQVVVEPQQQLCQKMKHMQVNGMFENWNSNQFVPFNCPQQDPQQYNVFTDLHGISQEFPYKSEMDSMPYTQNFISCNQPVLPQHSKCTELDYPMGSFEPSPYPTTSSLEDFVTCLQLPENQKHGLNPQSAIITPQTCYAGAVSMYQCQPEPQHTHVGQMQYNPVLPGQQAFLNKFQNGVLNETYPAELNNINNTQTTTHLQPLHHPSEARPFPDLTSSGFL
How it was run: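 Read-out: reporter mRNA quantified by RT-PCR with fluorescent primer extension and capillary electrophoresis. Human HepG2 liver cells carried transfected cis-promoter reporter units and were exposed to chemical for 24 h; gain or loss fitted relative to DMSO.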

[6] = ATG_AP_1_CIS: Attagene CIS-FACTORIAL HepG2 Assay for human Activator Protein 1 (AP-1) (AID 2282931); conditions: HepG2 Attagene cis-factorial AP-1 reporter mRNA; actives raise or lower the signal
How it was run: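 After 24 h incubation with test chemical, RNA from transfected HepG2 cells was reverse-transcribed, amplified, fluorescently labelled and digested before capillary electrophoresis. Reporters were driven by cis-regulatory promoters; activity fitted bidirectionally versus DMSO.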

[7] = ATG_AP_2_CIS: Attagene CIS-FACTORIAL HepG2 Assay for human Activator Protein 2 (AP-2) (AID 2282932); conditions: HepG2 AP-2 cis-reporter, Attagene transcription factor profiling; actives raise or lower the signal
How it was run: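 Liver-derived HepG2 line, cis-reporter system measuring endogenous factors; 24 h dosing; reporter mRNA detected by fluorescent RT-PCR and capillary electrophoresis.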

[8] = ATG_BRE_CIS: Attagene CIS-FACTORIAL HepG2 Assay for human Bone Morphogenetic Protein (BMP) Response Element (BRE) (AID 2282933); conditions: HepG2 BMP response element reporter, Attagene transcription factor profiling; actives raise or lower the signal
How it was run: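 Multiplexed cis-reporter assay, HepG2, 24 h exposure. mRNA from reporter units quantified via RT-PCR/CE; DMSO baseline; bidirectional curve fit.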

[9] = molecular target: Retinoic acid receptor alpha (Homo sapiens) (UniProt P10276); assay: ATG_DR5_RAR_CIS: Attagene CIS-FACTORIAL HepG2 Assay for human Retinoic Acid Receptor Alpha (RARE), DR5 submotif (AID 2282934); conditions: HepG2 Attagene cis-factorial RARE DR5 reporter, mRNA; actives raise or lower the signal;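 on AC50: reporter responds to endogenous RAR alpha beta and gamma in HepG2 not RARA alone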
Sequence of Retinoic acid receptor alpha (Homo sapiens) (P10276 whole entry, looked up): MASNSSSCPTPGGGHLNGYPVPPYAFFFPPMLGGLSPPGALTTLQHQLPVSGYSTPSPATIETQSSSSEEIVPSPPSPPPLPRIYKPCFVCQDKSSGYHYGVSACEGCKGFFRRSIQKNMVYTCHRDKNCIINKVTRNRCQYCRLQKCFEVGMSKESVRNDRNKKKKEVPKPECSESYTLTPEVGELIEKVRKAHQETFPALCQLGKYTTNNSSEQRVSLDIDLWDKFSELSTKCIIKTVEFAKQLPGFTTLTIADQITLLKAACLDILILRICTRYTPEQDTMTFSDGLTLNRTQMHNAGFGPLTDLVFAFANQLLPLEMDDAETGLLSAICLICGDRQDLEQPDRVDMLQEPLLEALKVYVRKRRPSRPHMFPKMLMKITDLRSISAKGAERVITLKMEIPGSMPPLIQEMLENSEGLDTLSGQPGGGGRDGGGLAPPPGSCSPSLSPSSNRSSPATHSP
How it was run: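 Read-out: DR5-driven reporter transcript measured by RT-PCR, 6-FAM primer extension, HpaI digest and capillary electrophoresis. Human HepG2 liver cells carry transiently transfected cis-element reporter constructs; dosing lasts 24 h. Gain or loss of signal fitted against DMSO baseline.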

[10] = molecular target: Transcription factor E2F1 (Homo sapiens) (UniProt Q01094); assay: ATG_E2F_CIS: Attagene CIS-FACTORIAL HepG2 Assay for human E2F Transcription Factor 1 (AID 2282935); conditions: HepG2 Attagene cis-reporter, E2F reporter RNA transcripts; actives raise or lower the signal
Sequence of Transcription factor E2F1 (Homo sapiens) (Q01094 whole entry, looked up): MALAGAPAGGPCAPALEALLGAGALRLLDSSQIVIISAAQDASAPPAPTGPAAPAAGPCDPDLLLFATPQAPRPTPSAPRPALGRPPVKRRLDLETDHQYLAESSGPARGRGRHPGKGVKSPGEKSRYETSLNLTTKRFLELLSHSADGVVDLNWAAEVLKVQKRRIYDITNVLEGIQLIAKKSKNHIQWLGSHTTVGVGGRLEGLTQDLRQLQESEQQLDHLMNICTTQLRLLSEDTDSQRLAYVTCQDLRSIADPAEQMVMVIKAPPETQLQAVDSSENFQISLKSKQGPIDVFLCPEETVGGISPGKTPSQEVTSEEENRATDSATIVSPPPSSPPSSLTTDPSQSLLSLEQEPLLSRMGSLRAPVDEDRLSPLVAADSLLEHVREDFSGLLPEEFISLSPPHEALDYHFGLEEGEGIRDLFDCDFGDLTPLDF
How it was run: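 Liver-derived HepG2 cells expressing transfected promoter-driven reporter units received test chemical for 24 hours. Signal gains or losses were fitted bidirectionally against DMSO.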

[11] = ATG_E_Box_CIS: Attagene CIS-FACTORIAL HepG2 Assay for human Enhancer Box (E-box) (AID 2282936); conditions: HepG2 E-box cis-reporter transcription, actives raise or lower the signal
How it was run: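 In this cell-based setup, HepG2 cells bearing transfected promoter-driven reporter units were exposed to chemicals for 24 h; reporter transcripts were amplified, 6-FAM-labelled, cut with HpaI and sized by capillary electrophoresis.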

[12] = ATG_M_61_CIS: Attagene CIS-FACTORIAL HepG2 Assay for M61 Transcription Factor (Internal Marker) (AID 2282937); conditions: HepG2 Attagene CIS-FACTORIAL M61 internal marker reporter; actives raise or lower the signal
How it was run: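 Using transiently transfected HepG2 liver cells, reporter transcript levels were assessed 24 h post-dosing by RT-PCR and capillary electrophoresis. Changes in either direction were fitted relative to DMSO controls.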

[13] = ATG_EGR_CIS: Attagene CIS-FACTORIAL HepG2 Assay for human Early Growth Response 1 (EGR1) (AID 2282938); conditions: HepG2 Attagene CIS-FACTORIAL EGR reporter mRNA; actives raise or lower the signal
How it was run: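 Fluorescent capillary-electrophoresis signal of reporter cDNA fragments serves as read-out. HepG2 cells bear transiently transfected cis-promoter reporter units and are exposed 24 h; gain- or loss-of-signal is fitted against DMSO.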

[14] = ATG_M_19_CIS: Attagene CIS-FACTORIAL HepG2 Assay for M19 Transcription Factor (Internal Marker) (AID 2282939); conditions: HepG2 Attagene CIS-FACTORIAL M19 internal marker reporter; actives raise or lower the signal
How it was run: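 Signals come from fluorescence of labelled reporter-specific PCR fragments resolved by capillary electrophoresis, following 24 h treatment of HepG2 cells transfected with cis-promoter reporter units; activity was fitted in both directions relative to DMSO.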

[15] = ATG_Ets_CIS: Attagene CIS-FACTORIAL HepG2 Assay for human Erythroblast Transformation Specific (ETS) (AID 2282941); conditions: HepG2 ETS cis-reporter transcription, actives raise or lower the signal
How it was run: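 RT-PCR/capillary electrophoresis fluorescence read-out of reporter mRNA; HepG2 transient multi-reporter transfection; 24 h compound exposure; gain or loss of signal fitted bidirectionally relative to DMSO.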

[16] = molecular target: Hepatocyte nuclear factor 3-beta (Homo sapiens) (UniProt Q9Y261); assay: ATG_FoxA2_CIS: Attagene CIS-FACTORIAL HepG2 Assay for human Forkhead box A2 (FOXA2) (AID 2282942); conditions: HepG2 cis-reporter transcription factor activity, 24 h; actives raise or lower the signal
Sequence of Hepatocyte nuclear factor 3-beta (Homo sapiens) (Q9Y261 whole entry, looked up, the tested form may be a part): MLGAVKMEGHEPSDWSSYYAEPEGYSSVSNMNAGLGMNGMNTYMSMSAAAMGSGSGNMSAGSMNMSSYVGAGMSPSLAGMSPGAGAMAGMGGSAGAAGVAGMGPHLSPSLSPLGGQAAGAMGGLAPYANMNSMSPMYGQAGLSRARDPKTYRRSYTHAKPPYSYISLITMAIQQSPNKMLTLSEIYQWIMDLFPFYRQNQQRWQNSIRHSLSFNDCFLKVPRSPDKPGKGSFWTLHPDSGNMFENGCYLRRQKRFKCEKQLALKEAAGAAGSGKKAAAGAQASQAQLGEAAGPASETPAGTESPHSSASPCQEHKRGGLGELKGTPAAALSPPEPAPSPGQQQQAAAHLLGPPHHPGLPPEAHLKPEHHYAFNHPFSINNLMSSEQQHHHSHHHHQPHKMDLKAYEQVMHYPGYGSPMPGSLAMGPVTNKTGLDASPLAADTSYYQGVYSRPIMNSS
How it was run: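 Fluorescence signal of reporter cDNA fragments, separated by capillary electrophoresis, reflects endogenous transcription factor activity in transfected HepG2 after 24 h. Both increases and decreases fitted against DMSO.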

[17] = ATG_GATA_CIS: Attagene CIS-FACTORIAL HepG2 Assay for human GATA Binding Protein (AID 2282944); conditions: HepG2 GATA cis-element reporter, Attagene multiplex mRNA; actives raise or lower the signal
How it was run: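 After transfecting HepG2 cells with multiple cis-regulated reporter units, chemicals are dosed for 24 h; isolated RNA undergoes RT-PCR and fluorescent labeling before capillary electrophoresis, with activity expressed against DMSO.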

[18] = ATG_GLI_CIS: Attagene CIS-FACTORIAL HepG2 Assay for human Zinc Finger Protein GLI1 (AID 2282945); conditions: HepG2, Attagene cis-factorial reporter mRNA, GLI element; actives raise or lower the signal
How it was run: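 Transiently transfected HepG2 cells report endogenous transcription factor activity via cis-element-driven reporter units. After 24 h compound exposure, reporter mRNA was measured by RT-PCR with capillary electrophoresis; bidirectional fitting against DMSO baseline.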

[19] = ATG_FoxO_CIS: Attagene CIS-FACTORIAL HepG2 Assay for human Forkhead box O (FoxO) (AID 2282943); conditions: HepG2 Attagene cis-reporter, FoxO element, mRNA; actives raise or lower the signal
How it was run: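 Read-out: fluorescence of 6-FAM-labelled reporter cDNA fragments resolved by capillary electrophoresis. Transiently transfected HepG2 cells were dosed for 24 h; activity fitted in both directions relative to DMSO controls.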

[20] = ATG_ERE_CIS: Attagene CIS-FACTORIAL HepG2 Assay for Estrogen Response Element (ERE) (AID 2282940); conditions: HepG2 ERE cis-reporter, Attagene RNA transcript; actives raise or lower the signal
How it was run: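 Fluorescence of capillary-separated, FAM-labelled reporter cDNA fragments indicates reporter mRNA levels in HepG2 cells exposed to chemicals for 24 h. Transient transfection with cis-regulated units; data fitted in both directions against DMSO.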

Measured: AC50

CC(C)C[C@H]1C(=O)N2CCC[C@H]2[C@]2(O)O[C@](NC(=O)[C@@H]3C=C4c5cccc6[nH]c(Br)c(c56)C[C@H]4N(C)C3)(C(C)C)C(=O)N12
active: [4] 7.76 µM | [13] 1.65 µM
not listed: [19] | [20]
inactive: all other assays above

Cc1cccc(C)c1[N+](=O)[O-]
not listed: [17] | [20]
inactive: all other assays above

CCCCOCCOCCOCCOCCO
not listed: [9]
inactive: all other assays above

CCCCC(CC)COC(=O)/C=C\C(=O)OCC(CC)CCCC (stereo unspecified)
active: [1] 45 µM | [2] 56.9 µM | [4] 54.7 µM | [6] 52.7 µM | [9] 100 µM | [10] 100 µM
not listed: [11] | [20]
inactive: all other assays above

CC[C@]12CCCN3CCc4c(n(c5ccccc45)[C@@](O)(C(=O)OC)C1)[C@@H]32
not listed: [11] | [19] | [20]
inactive: all other assays above

CC(C)=CCC/C(C)=C/COC=O
not listed: [15] | [20]
inactive: all other assays above

N#Cc1ccc(CC(=NNC(=O)Nc2ccc(OC(F)(F)F)cc2)c2cccc(C(F)(F)F)c2)cc1
active: [5] 53.1 µM
not listed: [9]
inactive: all other assays above

O=c1cc(-c2ccccc2)oc2cc(O)cc(O)c12
active: [3] 3.31 µM | [4] 7.76 µM | [5] 5.85 µM | [11] 25.9 µM
not listed: [15] | [20]
inactive: all other assays above

Cc1ccc2ccccc2n1
active: [5] 18.3 µM
not listed: [15] | [19] | [20]
inactive: all other assays above

CC(C)OP(=O)(CP(=O)(OC(C)C)OC(C)C)OC(C)C
not listed: [9]
inactive: all other assays above

Cc1ccc(S)cc1
active: [3] 34.4 µM | [4] 59.7 µM | [6] 119 µM | [8] 100 µM
not listed: [9]
inactive: all other assays above

CCCCCCCCCCCCCCCC(=O)O
not listed: [11] | [20]
inactive: all other assays above

CO[Si](CCCn1c(=O)n(CCC[Si](OC)(OC)OC)c(=O)n(CCC[Si](OC)(OC)OC)c1=O)(OC)OC
not listed: [15] | [20]
inactive: all other assays above

Source: PubChem BioAssay (EPA / NIEHS)
